Measurements as given in ChEMBL document CHEMBL2218924, “A broad activity screen in support of a chemogenomic map for kinase signalling research and drug discovery” (Biochem J, 2013).

Legend:
[1] = target: Homeodomain-interacting protein kinase 3 (Homo sapiens) (UniProt Q9H422); conditions: at 10 µM
[2] = target: T1, Serine/threonine-protein kinase haspin (Homo sapiens) (UniProt Q8TF76); conditions: at 1 µM
T1 sequence (whole entry): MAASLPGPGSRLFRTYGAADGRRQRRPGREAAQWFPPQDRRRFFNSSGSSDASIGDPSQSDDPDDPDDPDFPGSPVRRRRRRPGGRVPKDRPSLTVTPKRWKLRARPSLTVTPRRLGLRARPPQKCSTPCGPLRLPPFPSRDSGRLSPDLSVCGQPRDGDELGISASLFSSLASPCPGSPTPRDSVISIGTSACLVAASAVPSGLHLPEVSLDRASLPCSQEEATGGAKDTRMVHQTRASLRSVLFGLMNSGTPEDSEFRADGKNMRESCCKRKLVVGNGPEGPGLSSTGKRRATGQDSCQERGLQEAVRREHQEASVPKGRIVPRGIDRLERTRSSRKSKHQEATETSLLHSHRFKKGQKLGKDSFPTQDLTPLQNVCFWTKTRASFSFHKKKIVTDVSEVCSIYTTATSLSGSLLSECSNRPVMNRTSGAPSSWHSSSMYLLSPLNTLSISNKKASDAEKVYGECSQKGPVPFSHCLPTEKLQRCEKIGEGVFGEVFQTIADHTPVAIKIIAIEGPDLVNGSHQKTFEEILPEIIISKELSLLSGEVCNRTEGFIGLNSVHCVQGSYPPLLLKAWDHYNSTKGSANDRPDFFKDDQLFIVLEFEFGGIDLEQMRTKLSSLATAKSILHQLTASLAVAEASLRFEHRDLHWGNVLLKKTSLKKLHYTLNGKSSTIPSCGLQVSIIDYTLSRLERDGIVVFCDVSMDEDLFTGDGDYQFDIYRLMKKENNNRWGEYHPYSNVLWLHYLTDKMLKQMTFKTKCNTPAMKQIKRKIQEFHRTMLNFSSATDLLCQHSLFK

[3] = target: T1, Serine/threonine-protein kinase haspin (Homo sapiens); conditions: at 10 µM
[4] = target: Tyrosine-protein kinase HCK (Homo sapiens) (UniProt P08631); conditions: at 1 µM
Sequence of Tyrosine-protein kinase HCK (Homo sapiens) (P08631 2-526 limits assumed): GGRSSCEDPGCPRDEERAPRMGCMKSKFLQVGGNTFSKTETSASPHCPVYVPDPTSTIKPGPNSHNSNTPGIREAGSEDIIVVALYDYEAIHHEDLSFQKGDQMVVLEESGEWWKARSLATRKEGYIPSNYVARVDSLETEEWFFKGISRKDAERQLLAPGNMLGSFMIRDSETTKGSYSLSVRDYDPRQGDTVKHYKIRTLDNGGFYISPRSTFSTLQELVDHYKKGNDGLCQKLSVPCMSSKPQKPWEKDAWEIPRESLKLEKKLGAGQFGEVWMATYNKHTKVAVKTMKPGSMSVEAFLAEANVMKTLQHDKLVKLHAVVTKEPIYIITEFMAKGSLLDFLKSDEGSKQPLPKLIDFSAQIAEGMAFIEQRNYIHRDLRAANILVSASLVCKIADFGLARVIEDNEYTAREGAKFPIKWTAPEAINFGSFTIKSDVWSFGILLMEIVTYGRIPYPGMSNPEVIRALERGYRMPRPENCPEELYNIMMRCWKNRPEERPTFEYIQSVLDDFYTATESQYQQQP

[5] = target: Tyrosine-protein kinase HCK (Homo sapiens) (UniProt P08631); conditions: at 10 µM
[6] = target: Tyrosine-protein kinase HCK (Homo sapiens) (UniProt P08631); conditions: at 1 µM; remark: listed apart in the source
[7] = target: Tyrosine-protein kinase HCK (Homo sapiens) (UniProt P08631); conditions: at 10 µM; remark: listed apart in the source
[8] = target: Insulin-like growth factor 1 receptor (Homo sapiens) (UniProt P08069); conditions: at 1 µM
Sequence of Insulin-like growth factor 1 receptor (Homo sapiens) (P08069 31-736 limits assumed): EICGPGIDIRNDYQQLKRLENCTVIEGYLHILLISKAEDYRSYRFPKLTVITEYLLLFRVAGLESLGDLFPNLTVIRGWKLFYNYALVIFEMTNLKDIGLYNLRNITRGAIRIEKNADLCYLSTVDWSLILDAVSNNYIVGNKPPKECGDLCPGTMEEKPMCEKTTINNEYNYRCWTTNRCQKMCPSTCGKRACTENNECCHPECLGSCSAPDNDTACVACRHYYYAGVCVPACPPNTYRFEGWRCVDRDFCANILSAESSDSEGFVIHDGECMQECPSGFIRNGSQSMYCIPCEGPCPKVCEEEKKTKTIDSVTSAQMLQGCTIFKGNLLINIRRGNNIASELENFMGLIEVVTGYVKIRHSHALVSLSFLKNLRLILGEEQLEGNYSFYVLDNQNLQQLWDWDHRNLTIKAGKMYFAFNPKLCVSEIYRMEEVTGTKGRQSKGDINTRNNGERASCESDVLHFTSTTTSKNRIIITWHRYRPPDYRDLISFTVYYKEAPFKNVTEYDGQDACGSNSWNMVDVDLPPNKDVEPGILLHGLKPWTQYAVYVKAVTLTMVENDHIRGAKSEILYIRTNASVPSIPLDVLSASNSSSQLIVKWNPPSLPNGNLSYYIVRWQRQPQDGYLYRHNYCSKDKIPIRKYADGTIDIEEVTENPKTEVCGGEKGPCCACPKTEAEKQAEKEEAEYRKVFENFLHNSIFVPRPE
Sequence of Insulin-like growth factor 1 receptor (Homo sapiens) (P08069 741-1367 limits assumed): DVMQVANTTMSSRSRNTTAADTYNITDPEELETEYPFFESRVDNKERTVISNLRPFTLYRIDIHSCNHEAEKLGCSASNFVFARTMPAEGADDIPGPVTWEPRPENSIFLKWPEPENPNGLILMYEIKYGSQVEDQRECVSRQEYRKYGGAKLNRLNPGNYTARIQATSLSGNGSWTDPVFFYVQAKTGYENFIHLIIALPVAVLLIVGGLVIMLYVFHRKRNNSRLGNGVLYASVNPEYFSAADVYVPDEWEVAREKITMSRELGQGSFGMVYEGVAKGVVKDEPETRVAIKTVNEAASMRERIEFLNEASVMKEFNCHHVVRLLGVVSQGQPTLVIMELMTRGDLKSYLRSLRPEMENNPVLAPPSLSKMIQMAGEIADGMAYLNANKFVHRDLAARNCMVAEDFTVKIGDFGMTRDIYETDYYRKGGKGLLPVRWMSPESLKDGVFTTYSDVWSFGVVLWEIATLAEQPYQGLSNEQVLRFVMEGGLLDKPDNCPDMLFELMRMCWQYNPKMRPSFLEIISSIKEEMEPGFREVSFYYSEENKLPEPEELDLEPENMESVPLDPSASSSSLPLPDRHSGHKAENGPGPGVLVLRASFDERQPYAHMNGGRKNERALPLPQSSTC

[9] = target: Insulin-like growth factor 1 receptor (Homo sapiens) (UniProt P08069); conditions: at 10 µM
[10] = target: T2, Protein kinase C zeta type (Homo sapiens) (UniProt Q05513); conditions: at 10 µM
T2 sequence (whole entry): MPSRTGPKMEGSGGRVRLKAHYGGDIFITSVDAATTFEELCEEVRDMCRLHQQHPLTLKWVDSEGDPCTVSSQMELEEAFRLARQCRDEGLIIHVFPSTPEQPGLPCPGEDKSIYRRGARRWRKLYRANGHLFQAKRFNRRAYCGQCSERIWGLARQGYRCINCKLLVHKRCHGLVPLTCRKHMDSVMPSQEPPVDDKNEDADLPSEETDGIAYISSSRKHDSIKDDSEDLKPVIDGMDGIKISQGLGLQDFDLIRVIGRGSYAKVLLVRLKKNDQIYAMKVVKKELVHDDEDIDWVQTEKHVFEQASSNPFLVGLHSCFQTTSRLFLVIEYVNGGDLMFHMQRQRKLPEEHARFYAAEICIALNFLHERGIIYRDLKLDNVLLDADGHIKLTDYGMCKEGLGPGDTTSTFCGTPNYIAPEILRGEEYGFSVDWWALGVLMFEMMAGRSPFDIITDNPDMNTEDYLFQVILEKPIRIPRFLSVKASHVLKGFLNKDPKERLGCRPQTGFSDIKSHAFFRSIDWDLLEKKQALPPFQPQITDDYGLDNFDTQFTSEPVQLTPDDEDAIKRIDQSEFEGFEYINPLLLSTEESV

[11] = target: Protein kinase C eta type (Homo sapiens) (UniProt P24723); conditions: at 1 µM
Sequence of Protein kinase C eta type (Homo sapiens) (P24723 whole entry): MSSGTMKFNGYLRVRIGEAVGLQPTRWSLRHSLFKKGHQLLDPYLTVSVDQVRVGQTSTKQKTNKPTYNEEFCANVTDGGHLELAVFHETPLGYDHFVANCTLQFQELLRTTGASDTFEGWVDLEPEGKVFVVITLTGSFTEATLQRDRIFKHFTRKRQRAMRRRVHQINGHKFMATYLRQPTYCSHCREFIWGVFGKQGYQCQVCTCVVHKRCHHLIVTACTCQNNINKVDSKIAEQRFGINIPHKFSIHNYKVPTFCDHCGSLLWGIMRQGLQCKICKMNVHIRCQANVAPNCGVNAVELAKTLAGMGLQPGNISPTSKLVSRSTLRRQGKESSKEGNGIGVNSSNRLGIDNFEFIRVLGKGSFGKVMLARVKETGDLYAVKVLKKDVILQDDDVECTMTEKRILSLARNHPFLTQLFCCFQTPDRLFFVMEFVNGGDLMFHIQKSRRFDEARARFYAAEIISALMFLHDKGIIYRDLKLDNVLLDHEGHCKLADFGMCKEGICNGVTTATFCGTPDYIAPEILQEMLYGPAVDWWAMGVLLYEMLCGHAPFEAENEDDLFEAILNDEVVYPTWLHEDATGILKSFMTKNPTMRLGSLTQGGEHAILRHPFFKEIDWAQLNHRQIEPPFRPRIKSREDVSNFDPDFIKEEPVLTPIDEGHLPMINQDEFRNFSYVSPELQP

[12] = target: Protein kinase C eta type (Homo sapiens) (UniProt P24723); conditions: at 10 µM
[13] = target: Protein kinase C theta type (Homo sapiens) (UniProt Q04759); conditions: at 1 µM
Sequence of Protein kinase C theta type (Homo sapiens) (Q04759 whole entry, looked up): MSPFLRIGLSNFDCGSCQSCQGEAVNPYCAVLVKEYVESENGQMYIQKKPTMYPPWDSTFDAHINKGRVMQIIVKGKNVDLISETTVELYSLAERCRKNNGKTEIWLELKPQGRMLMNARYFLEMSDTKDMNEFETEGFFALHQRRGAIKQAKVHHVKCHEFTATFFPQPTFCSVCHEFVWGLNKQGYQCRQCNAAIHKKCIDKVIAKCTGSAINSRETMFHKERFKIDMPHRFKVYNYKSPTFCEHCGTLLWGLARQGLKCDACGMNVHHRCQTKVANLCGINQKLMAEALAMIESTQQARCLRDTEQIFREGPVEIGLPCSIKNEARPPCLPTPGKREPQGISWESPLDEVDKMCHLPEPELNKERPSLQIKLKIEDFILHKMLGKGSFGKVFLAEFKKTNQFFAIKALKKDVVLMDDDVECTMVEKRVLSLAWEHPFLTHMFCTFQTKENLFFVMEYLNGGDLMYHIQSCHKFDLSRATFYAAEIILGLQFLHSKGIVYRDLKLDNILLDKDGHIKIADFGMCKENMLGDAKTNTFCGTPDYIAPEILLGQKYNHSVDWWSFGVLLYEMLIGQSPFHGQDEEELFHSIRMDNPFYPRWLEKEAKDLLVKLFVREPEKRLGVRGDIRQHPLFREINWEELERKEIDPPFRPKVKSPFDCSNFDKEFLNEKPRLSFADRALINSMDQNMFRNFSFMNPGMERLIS

[14] = target: Protein kinase C theta type (Homo sapiens) (UniProt Q04759); conditions: at 10 µM
[15] = target: T3, Protein kinase C iota type (Homo sapiens) (UniProt P41743); conditions: at 1 µM
T3 sequence (whole entry): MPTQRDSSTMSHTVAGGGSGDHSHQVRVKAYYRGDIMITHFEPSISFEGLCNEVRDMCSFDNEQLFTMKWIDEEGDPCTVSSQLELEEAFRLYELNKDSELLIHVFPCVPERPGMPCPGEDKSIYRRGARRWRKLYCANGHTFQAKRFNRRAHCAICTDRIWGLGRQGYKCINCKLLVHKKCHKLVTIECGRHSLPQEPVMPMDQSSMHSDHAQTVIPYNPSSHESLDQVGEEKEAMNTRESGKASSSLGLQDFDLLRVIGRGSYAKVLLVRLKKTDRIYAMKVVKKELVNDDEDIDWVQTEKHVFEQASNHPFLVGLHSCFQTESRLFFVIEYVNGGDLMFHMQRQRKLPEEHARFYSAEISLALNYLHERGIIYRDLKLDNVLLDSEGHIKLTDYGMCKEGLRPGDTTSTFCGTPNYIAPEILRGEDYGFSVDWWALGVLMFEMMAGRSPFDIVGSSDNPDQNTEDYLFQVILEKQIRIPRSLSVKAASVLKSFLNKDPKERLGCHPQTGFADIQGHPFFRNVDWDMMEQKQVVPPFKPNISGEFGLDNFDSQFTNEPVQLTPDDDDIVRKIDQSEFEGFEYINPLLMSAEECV

[16] = target: T3, Protein kinase C iota type (Homo sapiens); conditions: at 10 µM
[17] = target: T4, Serine/threonine-protein kinase D1 (Homo sapiens) (UniProt Q15139); conditions: at 1 µM
T4 sequence (whole entry): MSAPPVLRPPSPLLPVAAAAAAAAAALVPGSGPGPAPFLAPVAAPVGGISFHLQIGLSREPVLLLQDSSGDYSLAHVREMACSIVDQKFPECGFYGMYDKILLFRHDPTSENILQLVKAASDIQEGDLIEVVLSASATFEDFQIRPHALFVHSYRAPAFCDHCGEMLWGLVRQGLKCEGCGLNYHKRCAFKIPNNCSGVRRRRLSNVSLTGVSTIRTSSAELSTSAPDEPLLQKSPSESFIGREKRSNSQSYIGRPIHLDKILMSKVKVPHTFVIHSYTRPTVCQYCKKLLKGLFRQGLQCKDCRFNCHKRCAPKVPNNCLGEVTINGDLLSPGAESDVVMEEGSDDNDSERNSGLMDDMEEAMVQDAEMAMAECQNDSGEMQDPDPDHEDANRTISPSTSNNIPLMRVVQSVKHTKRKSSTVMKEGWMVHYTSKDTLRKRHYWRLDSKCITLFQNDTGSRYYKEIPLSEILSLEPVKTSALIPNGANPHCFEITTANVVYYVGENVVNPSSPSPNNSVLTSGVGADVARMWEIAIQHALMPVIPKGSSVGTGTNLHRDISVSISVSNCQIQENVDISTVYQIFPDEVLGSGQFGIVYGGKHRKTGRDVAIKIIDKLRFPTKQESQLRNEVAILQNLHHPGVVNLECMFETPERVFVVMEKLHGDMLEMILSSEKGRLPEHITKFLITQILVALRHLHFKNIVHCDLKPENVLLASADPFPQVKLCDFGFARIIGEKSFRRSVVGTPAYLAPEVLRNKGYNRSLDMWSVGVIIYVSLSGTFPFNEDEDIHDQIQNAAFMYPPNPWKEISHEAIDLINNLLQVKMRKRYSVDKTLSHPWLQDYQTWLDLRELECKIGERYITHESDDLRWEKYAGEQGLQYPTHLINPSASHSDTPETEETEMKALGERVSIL

[18] = target: T4, Serine/threonine-protein kinase D1 (Homo sapiens); conditions: at 10 µM
[19] = target: T5, Serine/threonine-protein kinase D2 (Homo sapiens) (UniProt Q9BZL6); conditions: at 1 µM
T5 sequence (whole entry): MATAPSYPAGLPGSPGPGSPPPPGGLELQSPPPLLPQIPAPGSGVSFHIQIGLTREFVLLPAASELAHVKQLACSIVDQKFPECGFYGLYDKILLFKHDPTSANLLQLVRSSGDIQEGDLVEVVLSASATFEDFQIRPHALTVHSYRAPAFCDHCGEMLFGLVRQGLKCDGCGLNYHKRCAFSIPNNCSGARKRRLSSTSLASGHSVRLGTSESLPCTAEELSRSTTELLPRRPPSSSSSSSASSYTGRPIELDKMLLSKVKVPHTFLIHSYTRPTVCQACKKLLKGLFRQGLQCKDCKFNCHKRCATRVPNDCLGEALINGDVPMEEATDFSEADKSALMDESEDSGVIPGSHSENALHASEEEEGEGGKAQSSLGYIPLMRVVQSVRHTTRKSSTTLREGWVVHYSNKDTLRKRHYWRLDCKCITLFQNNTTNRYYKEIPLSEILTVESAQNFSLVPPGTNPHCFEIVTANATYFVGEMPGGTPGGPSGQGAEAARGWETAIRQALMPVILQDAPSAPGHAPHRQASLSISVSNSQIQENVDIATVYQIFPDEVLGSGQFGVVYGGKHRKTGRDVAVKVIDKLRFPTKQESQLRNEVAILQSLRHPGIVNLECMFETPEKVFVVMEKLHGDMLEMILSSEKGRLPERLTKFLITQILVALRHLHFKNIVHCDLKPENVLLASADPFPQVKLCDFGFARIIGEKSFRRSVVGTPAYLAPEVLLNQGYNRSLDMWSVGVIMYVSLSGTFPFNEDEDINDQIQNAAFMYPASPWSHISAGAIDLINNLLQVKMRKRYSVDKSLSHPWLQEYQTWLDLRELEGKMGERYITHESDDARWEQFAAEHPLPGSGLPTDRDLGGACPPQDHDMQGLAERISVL

[20] = target: T5, Serine/threonine-protein kinase D2 (Homo sapiens); conditions: at 10 µM

Sequence of Homeodomain-interacting protein kinase 3 (Homo sapiens) (Q9H422 whole entry, looked up): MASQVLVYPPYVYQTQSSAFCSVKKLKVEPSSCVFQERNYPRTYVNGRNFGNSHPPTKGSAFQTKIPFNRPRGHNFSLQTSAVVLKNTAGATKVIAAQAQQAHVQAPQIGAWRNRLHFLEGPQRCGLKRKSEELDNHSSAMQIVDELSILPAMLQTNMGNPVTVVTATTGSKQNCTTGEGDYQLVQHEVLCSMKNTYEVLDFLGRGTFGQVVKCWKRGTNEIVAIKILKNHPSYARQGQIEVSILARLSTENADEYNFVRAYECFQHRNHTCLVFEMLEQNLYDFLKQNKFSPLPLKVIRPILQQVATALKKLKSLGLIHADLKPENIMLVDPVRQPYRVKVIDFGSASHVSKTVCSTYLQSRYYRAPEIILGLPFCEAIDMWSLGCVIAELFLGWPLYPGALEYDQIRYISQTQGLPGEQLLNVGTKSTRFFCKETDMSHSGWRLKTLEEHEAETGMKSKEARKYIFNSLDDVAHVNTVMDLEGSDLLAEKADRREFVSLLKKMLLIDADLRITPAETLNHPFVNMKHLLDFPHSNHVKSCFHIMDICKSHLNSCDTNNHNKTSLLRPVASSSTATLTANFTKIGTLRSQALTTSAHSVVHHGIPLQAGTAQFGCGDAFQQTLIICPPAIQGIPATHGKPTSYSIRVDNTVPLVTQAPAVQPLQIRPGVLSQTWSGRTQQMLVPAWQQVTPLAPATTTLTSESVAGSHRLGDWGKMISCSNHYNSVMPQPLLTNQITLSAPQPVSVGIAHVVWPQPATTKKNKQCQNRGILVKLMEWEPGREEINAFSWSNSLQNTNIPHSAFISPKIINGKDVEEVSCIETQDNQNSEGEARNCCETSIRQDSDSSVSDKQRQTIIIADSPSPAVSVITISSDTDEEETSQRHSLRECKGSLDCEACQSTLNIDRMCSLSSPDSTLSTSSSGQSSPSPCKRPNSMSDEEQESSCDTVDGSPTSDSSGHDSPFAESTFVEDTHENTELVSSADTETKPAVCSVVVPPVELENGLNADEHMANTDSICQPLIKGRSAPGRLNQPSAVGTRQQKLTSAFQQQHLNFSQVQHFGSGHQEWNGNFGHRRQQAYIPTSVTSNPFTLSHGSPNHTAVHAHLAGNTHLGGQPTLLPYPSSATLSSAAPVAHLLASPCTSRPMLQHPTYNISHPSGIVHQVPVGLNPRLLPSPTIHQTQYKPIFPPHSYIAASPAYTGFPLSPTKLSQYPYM

Compound	residual activity [1] [%]	residual activity [2] [%]	residual activity [3] [%]	residual activity [4] [%]	residual activity [5] [%]	residual activity [6] [%]	residual activity [7] [%]	residual activity [8] [%]	residual activity [9] [%]	residual activity [10] [%]	residual activity [11] [%]	residual activity [12] [%]	residual activity [13] [%]	residual activity [14] [%]	residual activity [15]	residual activity [16] [%]	residual activity [17] [%]	residual activity [18] [%]	residual activity [19] [%]	residual activity [20] [%]
O=c1cc(-c2cccc3c2Sc2ccccc2S3)oc(N2CCOCC2)c1	104	94	98	96	82	101	100	100	113	100	107	101	97	91	117% (inactive)	102	86	80	106	103
Nc1cccc(-c2cc3c(Oc4cccc(O)c4)ncnc3[nH]2)c1	–	86	45	4	1	-3	-1	99	124	–	83	64	88	57	–	99	80	51	99	54
Cc1nc(-c2ccccc2)c(-c2ccncc2)o1	103	94	35	24	20	96	91	94	128	112	101	90	107	103	108% (inactive)	103	113	80	103	94
CO[C@@H]1[C@H](N(C)C(=O)c2ccccc2)C[C@H]2O[C@]1(C)n1c3ccccc3c3c4c(c5c6ccccc6n2c5c31)C(=O)NC4	68	78	43	7	5	–	12	115	68	102	84	29	15	11	79% (inactive)	85	85	–	101	92
